An excerpt weighted towards active compounds, which were near 3% of everything screened.
p53null 39C kill: qHTS Screen for Compounds that Selectively Target Cancer Cells with p53 Mutations: Cytotoxicity of p53 Null Cells at the Nonpermissive Temperature; Potency, µM (titrated, usually from 46.1 µM), for the others: at the highest dose activity, negative = cell killing, hits mostly cytotoxic; H1299 p53-null (neo) cells, 39C, ATPlite viability, 24 h; actives 0.97% (n = 55,000);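 further: potency means the concentration at half of the fitted maximal effect; 0% = DMSO only and -100% = full killing by 100 µM tamoxifen; nearly all actives have a fitted effect of over 50% in size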
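Following overnight plating at 37C (600 cells/well), H1299-neo or H1299-p53A138V cells are dosed up to 46 uM. Incubation lasts 24 hr at 39C before ATP detection.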
PMP22 txn prim: Cell-based coincidence reporter assay to measure PMP22 gene transcription in S16 Pmp22-F2sN cells - Primary screen. actives 2% (n = 43,000). Potency, µM (top dose mostly 57.5 µM), without a hit: at the top dose activity change, negative = inhibition, hits mostly inhibitors. S16 Pmp22-F2sN Schwann cells, FLuc/NLuc coincidence luminescence, 24 h; active means clear falling dose curves in both reporters; inconclusive means both reporters move, but less clearly or upward; inactive means either reporter flat; the % is the NLuc reporter signal; further: potency means the concentration at half of the fitted maximal effect; on the % scale 0 is the no-effect control and ±100 the full control effect
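Schwann cells carrying the coincidence reporter were exposed to library compounds for 24 h at 37C, then lysed and read for FLuc and, after quenching, NLuc luminescence on a CCD imager.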
SKOV3 invasion: Primary qHTS assay for Inhibitors of ovarian cancer metastasis using an organotypic tumor microenvironment (TME) model | Potency, µM (highest dose often 45.8 µM), for the others: at the highest dose activity change, negative = inhibition, actives largely listed as inhibitors | actives 0.1% (n = 46,000) | SKOV3ip1-GFP adhesion/invasion on 3D omental model, fluorescence;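 further: potency means the concentration at half of the fitted maximal effect; plate controls were DMSO wells for no effect and tomatine positive control wells for full effect; nearly all actives have a fitted effect of over 65% in size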
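A 3D layer of primary human omental fibroblasts, mesothelial cells, fibronectin and collagen I, grown 48 hr, received SKOV3ip1-GFP cells in serum-free medium plus compounds at 0.36-46 umol/L. After 2 hr RT and 16 hr 37 C, fixed adherent GFP cells were counted; normalized to DMSO and tomatine.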
p53null 32C kill: qHTS Screen for Compounds that Selectively Target Cancer Cells with p53 Mutations: Cytotoxicity of p53 Null Cells at the Permissive Temperature | Potency, µM (top dose mostly 46.1 µM), for inactives: at the highest dose activity change, negative = cytotoxicity, hits mostly cytotoxic | actives 0.62% (n = 55,000) | H1299-neo p53 null cells, ATP luminescence, 24 h, 32C;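 further: potency means the concentration at half of the fitted maximal effect; 0% = DMSO only and -100% = full killing by 100 µM tamoxifen; nearly all actives have a fitted effect of over 55% in size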
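AC50 values derive from Hill modelling of qHTS concentration-response data (up to 46 uM) in H1299-neo cells. Cells were treated 24 h at 32C following overnight attachment at 37C; viability was read as cellular ATP.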
mTORC1 inh: Acumen qHTS Assay for Inhibitors of the mTORC1 Signaling Pathway in MEF (Tsc2-/-, p53-/-) Cells: Sytravon; Tsc2-/- p53-/- MEF, phospho-rpS6 immunofluorescence/PI, 24 h; Potency, µM (doses to about 38.3 µM), without a hit: at the top dose activity change, negative = inhibition, actives largely listed as inhibitors; actives 0.78% (n = 44,000); AID 493208, 2011;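 further: potency means the concentration at half of the fitted maximal effect; plate controls were DMSO for no effect and rapamycin for full effect; nearly all actives have a fitted effect of over 50% in size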
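Readout is phospho-S6 Alexa 488 signal normalized to PI per well, reported as % active cells with thresholds set from rapamycin (7.5 nM) and DMSO controls. Cells: Tsc2-/-, p53-/- MEFs, 24 hrs compound at 37 C; PI cell number serves as viability.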
S16 viability: Cell viability qHTS assay in S16 Pmp22-F2sN cells; S16 Pmp22-F2sN Schwann cells (luciferase reporters placed in the Pmp22 gene) viability, CellTiter-Glo, 24 h; actives 0.48% (n = 43,000); Potency, µM (doses to about 57.5 µM), for inactives: at the highest dose activity change, negative = cytotoxicity, hits mostly cytotoxic; AID 1508642, 2021; further: potency means the concentration at half of the fitted maximal effect; on the % scale 0 is the no-effect control and ±100 the full control effect; nearly all actives have a fitted effect of over 65% in size
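Seed 500-1,000 S16 Pmp22-F2sN cells per well in phenol-red-free DMEM with 10% heat-inactivated FBS; pin-add 23 nL compound; incubate 24 h at 37C; add CellTiter-Glo, wait 15 min protected from light; read luminescence.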
NLuc saturating: Biochemical NLuc saturation counterscreen for small molecule modulators of PMP22 gene expression - Nano-Glo assay; shares compounds with PMP22 txn prim; Secreted NLuc enzyme (filtered S16 cell medium), Nano-Glo luminescence; Potency, µM (top dose mostly 57.5 µM), without a hit: top-dose activity change, negative = inhibition, hits mostly inhibitors; actives 4% (n = 690); AID 1508638, 2021; further: potency means the concentration at half of the fitted maximal effect; on the % scale 0 is the no-effect control and ±100 the full control effect
NLuc Km counter: Biochemical coelenterazine-based NLuc counterscreen for small molecule modulators of PMP22 gene expression - Km assay; secreted NLuc enzyme, coelenterazine luminescence, Km conditions; shares compounds with PMP22 txn prim; Potency, µM (top dose mostly 57.5 µM), for the others: at the top dose activity change, negative = inhibition, hits mostly inhibitors; actives 5% (n = 690); further: potency means the concentration at half of the fitted maximal effect; on the % scale 0 is the no-effect control and ±100 the full control effect
FLuc counter: Biochemical FLuc counterscreen for small molecule modulators of PMP22 gene expression | shares compounds with PMP22 txn prim | purified P. pyralis FLuc, luminescence, 10 min | Potency, µM (top dose mostly 57.5 µM), without a hit: at the top dose activity, negative = inhibition, actives largely listed as inhibitors | 690 tested, under 10 active | AID 1508640, 2021; further: % of control where 0% means no effect
Target sequence (P08659 whole entry, looked up): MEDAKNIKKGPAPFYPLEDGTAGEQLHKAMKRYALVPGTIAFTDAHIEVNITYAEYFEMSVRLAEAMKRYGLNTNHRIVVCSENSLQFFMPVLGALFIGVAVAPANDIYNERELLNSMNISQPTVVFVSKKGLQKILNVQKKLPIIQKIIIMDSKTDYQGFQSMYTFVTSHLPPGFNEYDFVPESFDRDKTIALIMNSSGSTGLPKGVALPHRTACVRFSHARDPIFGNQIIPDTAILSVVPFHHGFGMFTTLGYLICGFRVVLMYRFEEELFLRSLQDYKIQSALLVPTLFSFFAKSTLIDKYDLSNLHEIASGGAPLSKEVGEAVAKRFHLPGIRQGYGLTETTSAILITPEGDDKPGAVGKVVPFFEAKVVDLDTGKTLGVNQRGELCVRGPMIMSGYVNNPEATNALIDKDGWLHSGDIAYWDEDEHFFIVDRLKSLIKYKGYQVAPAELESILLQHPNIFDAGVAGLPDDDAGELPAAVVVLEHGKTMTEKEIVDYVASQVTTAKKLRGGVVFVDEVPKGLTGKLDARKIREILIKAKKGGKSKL
S16 viab conf: Cell viability qHTS assay in S16 Pmp22-F2sN cells - Confirmatory screen; Potency, µM (series often up to 57.5 µM), for the others: at the highest dose activity change, negative = viability loss, hits mostly cytotoxic; shares compounds with PMP22 txn prim; actives 7% (n = 690); S16 Schwann cells viability, CellTiter-Glo ATP luminescence, 24 h; AID 1508641, 2021; further: potency means the concentration at half of the fitted maximal effect; on the % scale 0 is the no-effect control and ±100 the full control effect
PMP22 txn cnf: Cell-based coincidence reporter assay to measure PMP22 gene transcription in S16 Pmp22-F2sN cells - Confirmatory screen; actives 22% (n = 690); shares compounds with PMP22 txn prim; AID 1508646, 2021; S16 Schwann cells Pmp22-F2sN, dual luciferase, 24 h; Potency, µM (top dose mostly 57.5 µM), for inactives: at the highest dose activity change, negative = inhibition, usual class: inhibitors; active means clear falling dose curves in both reporters; inconclusive means both reporters move, but less clearly or upward; inactive means either reporter flat; the % is the FLuc reporter signal; further: potency means the concentration at half of the fitted maximal effect
* = called active by the depositor; i = inactive; ? = inconclusive; . = no result shown. Unless noted, the call rests on the fitted dose curve; in most records, active means well fitted curve in the direction sought with a large enough effect; inconclusive means small, poorly fitted or top-dose-only effect, or another doubt; inactive means no such curve, though single readings can be large; an effect the other way counts as inactive or inconclusive.

SMILES | p53null 39C kill | PMP22 txn prim | SKOV3 invasion | p53null 32C kill | mTORC1 inh | S16 viability | NLuc saturating | NLuc Km counter | FLuc counter | S16 viab conf | PMP22 txn cnf
COc1ccc(NC(=O)Cn2c(=O)cc(C)c3c(C)nn(C)c32)cc1 | -17% | 16µM* | i | 12% | -14% | 1% | -4% | -3% | 3% | -3% | -14%
COC(=O)c1nc2n(n1)C(c1cc(OC)ccc1OC)C=C(c1ccc(Br)cc1)N2 (configuration not stated) | -3% | ? | ? | 18% | -17% | ? | . | . | . | . | .
COc1ccc(Cl)cc1NC(=O)CSC1=Nc2ccccc2C2=NC(CCC(=O)NCc3ccco3)C(=O)N12 (configuration not stated) | 0% | 20µM* | 3% | 17% | -7% | ? | ? | ? | -7% | -18% | ?
CCOc1ccccc1NC(=O)c1cnn2c(C(F)F)cc(-c3ccccc3)nc12 | -7% | 11µM* | 4% | 20% | -18% | 25% | -6% | 2% | 2% | 17% | ?
COc1ccc(-c2noc(CSc3nnc(-c4ccncc4)n3-c3ccccc3)n2)cc1 | -9% | 14µM* | i | -2% | -7% | ? | ? | ? | -22% | -13% | 6.1µM*
Cc1ccc(CNC(=O)c2nc(SCc3ccc(C)cc3)ncc2Cl)cc1 | -21% | ? | -15% | -8% | 2% | 6% | . | . | . | . | .
Cc1ccc(Nc2c3c(nc4nncn24)CCC3)cc1 | -5% | ? | 7% | 5% | 2% | 4% | . | . | . | . | .

High-throughput results deposited in PubChem by National Center for Advancing Translational Sciences (NCATS).
